Tau FP inhib: blocks human tau fibril formation measured by polarization | K18 P301L tau heparin fibrillization, Alexa594 FP, 6 h | Potency, µM (doses to about 57.7 µM), for inactives: top-dose activity, negative = inhibition, actives largely listed as inhibitors | 280,000 tested, 0.39% active; also: potency is read from the fitted curve at half-maximal effect; nearly all actives have a fitted effect of over 55% in size
Target sequence (P10636 561-689 P618L limits assumed): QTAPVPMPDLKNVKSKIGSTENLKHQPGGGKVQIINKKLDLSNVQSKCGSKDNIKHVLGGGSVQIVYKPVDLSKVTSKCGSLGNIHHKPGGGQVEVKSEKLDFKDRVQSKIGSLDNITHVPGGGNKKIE
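Steps: dispense K18 P301L tau (15 uM plus 0.24 uM Alexa 594 tracer, final) in pH 7 sodium acetate; add compound; add heparin (20 uM final); incubate 6 hr, 37 C; add ThT (30 uM final); after 1 hr ambient, read FP.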
Tau fluor counter: counter-screen for tau fibril formation inhibitors. tau K18 P301L Alexa594 fluorescence, heparin fibrillization. Potency, µM (highest dose often 57.7 µM), for the others: top-dose activity change, negative = decrease. 280,000 tested, 0.93% active. AID 1463; also: potency is read from the fitted curve at half-maximal effect; nearly all actives have a fitted effect of over 55% in size
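Human tau K18 P301L (15 uM unlabeled, 0.24 uM Alexa 594-labeled) in 100 mM sodium acetate pH 7 with 20 uM heparin, 6 hr at 37 C. ThT 30 uM added, 1 hr ambient; Alexa 594 FP and total fluorescence read at 555/632 nm.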
Tau ThT inhib: blocks human tau fibril formation measured by thioflavin T. Potency, µM (doses to about 57.4 µM), inactives show at the top dose activity, negative = inhibition, actives largely listed as inhibitors. 270,000 tested, 2.1% active. recombinant tau K18 P301L (four-repeat tau fragment), heparin-induced fibrillization, ThT fluorescence. AID 1460; also: potency is read from the fitted curve at half-maximal effect; nearly all actives have a fitted effect of over 55% in size
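Heparin-induced (20 uM) aggregation of recombinant human K18 P301L tau, 15 uM unlabeled with 0.24 uM labeled, pH 7 acetate buffer, 6 hr at 37 C with compound. Fibrils quantified by 30 uM ThT fluorescence after 1 hr ambient incubation.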
Coupling enz: coupling enzyme interference in Giardia aldolase counter-screen | coupling enzyme system counterscreen, AmpLite Red fluorescence | activity change, negative = inhibition, % at 58.2 µM, hits read low | 290,000 tested, 0.67% active | AID 2472; in the data active = activity change below about -30%
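Fluorescence at 525 nm excitation and 598 nm emission measured inhibition of the coupled detection system without aldolase. Compounds (at 57.5 uM final) were preincubated 10 min at room temperature with coupling enzyme reagent before a 20 min substrate/AmpLite Red step.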
Sfp inh: blocks B. subtilis Sfp PPTase activity; Biochemical Sfp PPTase activity, qHTS; Q9F4F7; Potency, µM, for inactives: largest response in the series, negative = inhibition, usual class: inhibitors; 310,000 tested, 3.5% active;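 also: the enzyme is Sfp with the accession as filed and its product quenches rhodamine fluorescence; potency is read from the fitted curve at half-maximal effect; 0% = enzyme reaction without inhibitor and -100% = no enzyme wells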
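Fluorescence-quenching assay: 15 nM Sfp-PPTase preincubated 15 min at room temperature with compound, then 5 uM rhodamine-CoA and 12.5 uM BHQ-2-labelled YbbR peptide added. Fluorescence (ex 525/em 598 nm) read at start and after 30 min; difference gives rate.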
The depositor's hits bear a star; ? = inconclusive; / = no result given; ! = not confirmed by another sample; [ ] = remark or other dose. In the library only some 5.2% were active in any assay of this set; here they are far more common. Unless noted, calls follow the shape of the dose curve; as a rule, active = well fitted curve in the direction sought with a large enough effect; inconclusive = small, poorly fitted or top-dose-only effect, or another doubt; inactive = no such curve, though single readings can be large; an effect the other way counts as inactive or inconclusive. Unless noted, % is scaled to controls: 0 for no effect and ±100 for the full control effect.

SMILES	Tau FP inhib	Tau fluor counter	Tau ThT inhib	Coupling enz	Sfp inh
Cc1ccc(CCNC(=O)C2COc3ccccc3C2)cc1 (stereo not drawn)	0%	5%	-1%	/	/
COc1ccccc1NC(=O)Nc1nn(C)c2cccc(N(C)C)c12	12%	?	/	-34*	-10%
Cc1cc(N2CCCCC2)nc2ccc(NC(=O)c3ccc(F)cc3)cc12	?	16µM*[quencher]	?	/	/
COc1ccc(-c2[nH]ncc2Oc2ccccc2OC)c(O)c1	14%	25µM*[quencher]	-11%	-4	7%
CC(CNC(=O)c1ccc2c(c1)nc1n2CCCCC1)c1ccccc1 (stereo not drawn)	-3%	3%	?	/	/
CCN1C(=O)/C(=C2/C=CC=CN2C)OC1=S	-2%	0%	-11%	1	-17%
CCN(CC)c1ccc(/C=C(\C#N)C(N)=S)cc1	-2%	?	4.5µM*	2	?
CC(=O)N1CCC2(CCCN(C(=O)Nc3cccc(F)c3)C2)CC1	/	/	/	2	6%
COC(=O)[C@H]1C(OC)[C@@H](OC(=O)c2cc(OC)c(OC)c(OC)c2)C[C@@H]2CN3CCc4c([nH]c5cc(OC)ccc45)[C@H]3C[C@H]21 (stereo partly drawn)	?	?	10µM*	-13	-3%
COC(=O)/C(C#N)=C/c1ccc(-c2ccc(S(N)(=O)=O)cc2)o1	-12%	-1%	-7%	5	-3%
Cc1ccc(C)c(S(=O)(=O)ON2C(=O)c3ccccc3C2=O)c1	-11%	-11%	?	2	18µM*
O=C(NC1CC(=O)N(c2ccc(F)cc2)C1)c1cc2ccccc2o1 (stereo not drawn)	-14%	-3%	-8%	/	/
Cc1ccc(/C=N/n2c(-c3ccco3)n[nH]c2=S)cc1	11%	-18%	-13%	2	-17%
COc1ccc(CCNC(=O)c2cnc3ccc(C)cn3c2=O)cc1	4%	-2%	-2%	/	/
c1ccc(-c2nn3c(C4CCCCC4)nnc3s2)nc1	2%	5%	-3%	2	-9%
CCOC(=O)c1sc(Nc2nc3cc4c(cc3s2)OCO4)cc1C	-2%	4.5µM*[quencher]	?	-1	-8%
NS(=O)(=O)c1ccc(N=Nc2c(O)c(C(=O)O)cc3ccccc23)cc1	?	?	5µM*	-21	?
NC(=O)C1CCN(c2csc3ccc(F)cc3c2=O)CC1	-1%	5%	-2%	/	/
CC(C)(C)c1ccc(C2Sc3ccccc3NC3=C2C(=O)c2ccccc23)cc1 (stereo not drawn)	?	5.6µM*[quencher]	-11%	/	/
Cc1nnc(NC(=O)CSc2ccc(-c3cccnc3)nn2)s1	9%	13%	-5%	6	40µM*
O=c1c2c(-c3ccccc3)csc2nc2c3ccccc3c(NCCN3CCOCC3)nn12	?	-25%	?	-1	35µM*
O=C(O)c1cccnc1Cl	-2%	-2%	-2%	3	11%
COc1ccc2cc(C(c3nnnn3C3CCCC3)N3CCc4ccccc4C3)c(=O)[nH]c2c1 (stereo not drawn)	?	-20%	28µM*	-33*	22µM*
CC1(C)CC(=O)C2=C(C1)OC1=C(C(=O)CC(C)(C)C1)C2c1ccc(O)c([N+](=O)[O-])c1	-11%	-18%	-14%	5	8%
COC(=O)CSC1=C(C#N)C(c2ccc(C)cc2)C2=C(CCCC2=O)N1 (stereo not drawn)	-12%	-13%	-9%	3	56µM*
SMILES	Tau FP inhib	Tau fluor counter	Tau ThT inhib	Coupling enz	Sfp inh
C#CCN1C(=O)S/C(=C\c2ccc(-c3ccc(C(=O)O)cc3C)o2)C1=O	/	/	/	0	-30%
CCc1cc(-c2n[nH]c(C)c2Oc2ccc(C(C)C)cc2)c(O)cc1O	?	7.1µM*[quencher]	28µM*	-5	26%
CCCCNC(=O)C(CC)Sc1nc2sc(C(=O)OC)c(C)c2c(=O)n1N (stereo not drawn)	-4%	4%	-3%	0	50µM*
Cn1c(=O)c(C(=O)COC(=O)c2cc(C3CC3)nc3ccccc23)c(N)n(Cc2ccccc2)c1=O	-17%	?	-12%	-5	20%
N#CCCn1cc(C=C(C#N)C#N)c(-c2ccc(-c3ccccc3)cc2)n1	-3%	1%	3%	-7	?
Cc1cc([N+](=O)[O-])ccc1N=Nc1c(N)[nH]n(-c2ccccc2)c1=O	?	?	16µM*	0	14%
CCOc1ccc(C2NC(=O)C(C#N)=C(S)N2c2ccc(OC)cc2)cc1OC (stereo not drawn)	?	-22%	?	5	28µM*
Cc1ccc(NC(=O)Cc2ccc(NC(=O)N3CCCCc4ccccc43)cc2)cc1Cl	-14%	-4%	6%	/	/
CC[n+]1c(/C=C2\Sc3ccccc3N2C)ccc2cccc(C)c21	?	28%	20µM*	6	?
CC(C)(C)c1ccc(C(=O)NCC(c2cccs2)S(=O)(=O)c2ccccc2)cc1 (stereo not drawn)	?	-17%	-10%	/	/
CCn1ccc2cc(OC)ccc2c1=S	-5%	2%	?	-83*	-107%
COc1ccc(NC(=O)N2CCC3(CC2)CCN(C(=O)c2ccco2)CC3)cc1	/	/	/	-4	18%
O=[N+]([O-])c1cc(S(=O)(=O)C(F)(F)F)ccc1Sc1nc2ccccc2[nH]1	-14%	13µM*[quencher]	25µM*	0	18%
COc1ccc(CNC(=O)c2ccc3nc(-c4ccc(F)cc4)c(-c4ccc(F)cc4)nc3c2)cc1	?	-16%	2%	/	/
CCOc1cc(/C=C2\C(=O)N(c3ccc(C(N)=O)cc3)N=C2C)ccc1OC(=O)c1cccs1	?	?	?	2	56µM*
CN(C)c1ccc(/C=C(/NC(=O)c2ccccc2)C(=O)N/N=C/c2ccc([N+](=O)[O-])c(O)c2)cc1	2%	14µM*[quencher]	4µM*	-16	-8%
COc1ccc(NC(=O)c2c(NCc3cccc(OC)c3)sc3c2CCCC3)cc1	-16%	?	?	/	/
Cc1ccc(N2C(=O)[C@@H]3[C@H](C2=O)[C@H]2C=CC=NN2[C@@H]3C(=O)Nc2ccccc2)cc1	7%	1%	-13%	-4	-14%
CCNC(=O)COC(=O)c1cc(-c2ccco2)nc2ccccc12	?	?	?	0	16µM*
COC(=O)c1sc2nc(-c3ccccc3)c3c(c2c1N)CCCC3	7%	0%	-5%	4	-17%
COc1ccc(N2C(=O)C(Cl)=C(N3CCOCC3)C2=O)cc1	/	/	/	4	2%
CCOc1ccc(N/C=C/C(=O)c2ccc3ccccc3c2)c([N+](=O)[O-])c1	2%	?	1.1µM*	0	20%
Cn1c(=O)c2c(-c3ccccc3Cl)n(Cc3ccc(Cl)cc3)cc2n(C)c1=O	-14%	-14%	-15%	/	/
COC(=O)NC(CC(C)=O)c1ccccc1 (stereo not drawn)	-3%[11.6 µM]	-9%[11.6 µM]	-6%[11.5 µM]	-1	-7%
COc1ccc(NC(=O)Cc2ccc(Cl)c(Cl)c2)cn1	-7%	-22%	-5%	0	8%
O=C(c1cnc(N2CCCCC2)c2ccccc12)N1CCN(c2cccc(Cl)c2)CC1	-5%	-14%	-12%	/	/
O=C(Nc1sc2c(c1C(=O)NCc1ccco1)CCCC2)c1ccc2c(c1)OCO2	0%	-25%	-20%	-4	45µM*
CS/C(N)=N/N=C/c1ccc([N+](=O)[O-])cc1	2%	-4%	?	-5	79µM*
